Experimental data taken from publication PMC5540273 (PLoS ONE, 2017).

Columns and labels:
Settings in all cases: concentration: 1 μM, replicates: in singlicate; n = 1
PAK6 = test system: PAK6
PAK7 = test system: PAK7
PCTK1 = test system: T1, PCTK1
T1 construct: gene CDK16

PCTK2 = test system: T2, PCTK2
T2 construct: gene CDK17

PCTK3 = test system: T3, PCTK3
T3 construct: gene CDK18

PDGFRA = test system: PDGFRA
PDGFRB = test system: PDGFRB
PDPK1 = test system: PDPK1
PFTAIRE2 = test system: PFTAIRE2
PFTK1 = test system: T4, PFTK1
T4 construct: gene CDK14
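Also: KINOMEscan kinase panel screen.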

Compound | %Inh (PAK6) [%] | %Inh (PAK7) [%] | %Inh (PCTK1) [%] | %Inh (PCTK2) [%] | %Inh (PCTK3) [%] | %Inh (PDGFRA) [%] | %Inh (PDGFRB) [%] | %Inh (PDPK1) [%] | %Inh (PFTAIRE2) [%] | %Inh (PFTK1) [%]
Fc1cc(Cl)ccc1Nc1ccnc2cc(I)ccc12 [GW551191] | 0 | 0 | 4 | 0 | 0 | 9 | 88 | 0 | 9 | 4
CC(=O)Nc1nc2cnc(Nc3cc(NC(=O)c4cccc(CCC#N)c4)ccc3C)nc2s1 | 19 | 0 | 9 | 6 | 8 | 94.3 | 100 | 4 | 0 | 12
Cc1nnc(-c2ccc3occ(-c4ccc(S(C)=O)cc4)c3c2)[nH]1 (centres unmarked) | 13 | 5 | 8 | 0 | 0 | 36 | 0 | 0 | 24 | 6
Cc1cccc(-c2nc(Nc3ccc4[nH]ncc4c3)c3ccccc3n2)n1 [GW857175] | 4 | 0 | 23 | 2 | 15 | 19 | 0 | 39 | 0 | 9
CCn1c(-c2ccccn2)nc2cnccc21 [SB-736398] | 0 | 0 | 3 | 0 | 17 | 0 | 0 | 97 | 0 | 16
NC(=O)c1nnc2ccccc2c1N | 4 | 0 | 6 | 0 | 7 | 12 | 9 | 7 | 14 | 5
O=C1NC(=O)C(N2CCc3ccccc32)=C1c1ccccc1Cl [SB-373598] | 55 | 0 | 3 | 1 | 17 | 0 | 4 | 32 | 9 | 0
Cc1ccc(-c2cc(-c3c[nH]nc3-c3ccccn3)ccn2)cc1 [GW684088] | 9 | 19 | 0 | 19 | 40 | 7 | 22 | 0 | 0 | 32
O=S(=O)(c1ccc(-c2ccnc3[nH]ccc23)cc1)N1CCCC1 [GSK846226] | 20 | 15 | 7 | 0 | 0 | 0 | 24 | 0 | 24 | 27
Clc1cc(Cl)cc(Nc2ccnc(Nc3cc(Cl)cc(Cl)c3)n2)c1 [GSK175726] | 9 | 10 | 0 | 19 | 0 | 14 | 21 | 19 | 2 | 0
CC(C)(C)c1ccc(C(=O)Nc2cn3cc(Cl)ccc3n2)cc1 | 0 | 27 | 0 | 0 | 0 | 12 | 71 | 0 | 0 | 0
C[C@@H]1CCCCN1c1cc(-c2ccc3c(N)n[nH]c3c2)nc(N)n1 [GSK2258759] | 0 | 0 | 5 | 0 | 0 | 0 | 6 |  | 3 | 17
Cc1cccc(-c2nc(Nc3cccc(C(N)=O)c3)c3ccccc3n2)n1 [GW876019] | 0 | 0 | 0 | 0 | 0 | 0 | 5 | 0 | 20 | 0
Cc1cc(NCC(c2ccccc2)c2ccccc2)nc(NCc2ccc(C(F)(F)F)cc2)n1 [GW497681] | 0 | 0 | 0 | 13 | 35 | 0 | 21 | 0 | 13 | 18
COc1ccc(C2=C(Nc3cccc(C(=O)O)c3)C(=O)NC2=O)cc1 [SB-390765] | 0 | 0 | 1 | 8 | 0 | 30 | 0 | 21 | 24 | 6
COc1ccc(CNC(=O)NC2CCN(c3ccnc(Nc4cc(OC)c(OC)c(OC)c4)n3)C2)cc1 (centres unmarked) [GSK1379748] | 0 | 2 | 7 | 0 | 0 | 15 | 54 | 0 | 9 | 0
Cn1ccc2ncnc(Oc3ccc(NC(=O)Nc4ccccc4)cc3)c21 | 0 | 0 | 1 | 4 | 1 | 97.6 | 100 | 0 | 0 | 0
Nc1nc(-c2nccs2)c(-c2ccnc3ccccc23)s1 [GW693542] | 9 | 0 | 8 | 0 | 5 | 0 | 1 | 0 | 13 | 17
